The values that follow come from the supplement of paper PMC8285479.

SMILES strings stand for the structures. Where a name gives a salt, the structure may show the parent alone. ± gives the standard deviation of the averaged measurements. The full ranking holds about 1,900 compounds; the median of “normalised cell viability (NPI; 0 = phenylarsine oxide control, 1 = DMSO control)” is about 1, and the lowest 2% start at about 0.039. The entries come from a sample that favours the lowest values as a whole.

The test deals with NCI-H1944. The test can be described thus: normalised cell viability (NPI; 0 = phenylarsine oxide control, 1 = DMSO control) (fraction of DMSO control); NCI-H1944 is a non-small cell lung cancer line; higher = more viable cells (less compound toxicity). Particulars: 6 days.
The mark [1] stands for this setting: glucocorticoid arm: hydrocortisone 2.75 uM co-treatment, compound 1 µM.
[2] abbreviates: glucocorticoid arm: hydrocortisone 2.75 uM co-treatment, compound 5 µM.
[3] abbreviates: glucocorticoid arm: hydrocortisone 2.75 uM pre-treated 2 days and continued, compound 1 µM.
Where [4] appears, read: glucocorticoid arm: hydrocortisone 2.75 uM pre-treated 2 days and continued, compound 5 µM.
[5] abbreviates: glucocorticoid arm: vehicle, compound 1 µM.
The mark [6] stands for this setting: glucocorticoid arm: vehicle, compound 5 µM.
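Further: CTB read-out in 384-well plates, triplicate wells, NPI normalised per plate against 1 µM phenylarsine oxide (0) and 0.1% DMSO (1) controls.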

In the case of `O=[N+]([O-])c1ccc(CSc2ncnc3c2ncn3[C@@H]2O[C@H](CO)[C@@H](O)[C@H]2O)cc1` [S-(4-Nitrobenzyl)-6-thioinosine], the normalised cell viability reads like this: under setting [1], 0.9813 ± 0.0047; under setting [2], 0.968 ± 0.027; under setting [3], 0.987 ± 0.018; under setting [4], 0.996 ± 0.059; under setting [5], 0.9973 ± 0.0046; under setting [6], 0.9917 ± 0.0097.
Turning to `Nc1c(O)cc(O)cc1C=Cc1ccc(O)cc1` [Aminoresveratrol sulfate], the normalised cell viability runs as follows: under setting [1], 1 ± 0.015; under setting [2], 1.01 ± 0.02; under setting [3], 1.01 ± 0.015; under setting [4], 1.01 ± 0.014; under setting [5], 0.9937 ± 0.0027; under setting [6], 1.01 ± 0.012.
`CC(C)C(=O)Oc1ccc(CO)cc1[C@H](CCN(C(C)C)C(C)C)c1ccccc1` [Fesoterodine Fumarate]: the normalised cell viability is 1.002 ± 0.0076 under setting [1]; 0.966 ± 0.019 under setting [2]; 1 ± 0.025 under setting [3]; 0.984 ± 0.04 under setting [4]; 1.001 ± 0.009 under setting [5]; 1 ± 0.016 under setting [6].
For the compound `NCCC1CCCC(CCN)N1` (stereo not given) [MDL 26,630 trihydrochloride], the normalised cell viability reads like this: under setting [1], 0.9937 ± 0.0075; under setting [2], 0.981 ± 0.021; under setting [3], 0.9927 ± 0.0075; under setting [4], 1.04 ± 0.11; under setting [5], 0.9923 ± 0.0042; under setting [6], 1 ± 0.011.
On to `NC1(C(=O)O)CCCCC1` [1-Amino-1-cyclohexanecarboxylic acid hydrochloride], for which the normalised cell viability reads like this: under setting [1], 0.998 ± 0.011; under setting [2], 0.9907 ± 0.0081; under setting [3], 0.9927 ± 0.0049; under setting [4], 0.991 ± 0.013; under setting [5], 0.9913 ± 0.009; under setting [6], 0.999 ± 0.011.
Regarding `N#C/C(=C/c1ccc(O)c(O)c1)C(=O)N1CCc2ccccc21` [Tyrphostin AG 528], the normalised cell viability is 0.993 ± 0.0089 under setting [1]; 0.987 ± 0.032 under setting [2]; 1.02 ± 0.031 under setting [3]; 0.9767 ± 0.0095 under setting [4]; 1.003 ± 0.0058 under setting [5]; 1.02 ± 0.01 under setting [6].
Regarding `NCCCCCC(=O)O` [6-Aminohexanoic acid], the normalised cell viability runs as follows: under setting [1], 0.9763 ± 0.0095; under setting [2], 0.972 ± 0.022; under setting [3], 1 ± 0.011; under setting [4], 0.971 ± 0.041; under setting [5], 0.99 ± 0.019; under setting [6], 0.9787 ± 0.0067.
Turning to `NCC(=O)CCC(=O)O` [Aminolevulinic acid hydrochloride; Aminolevulinic acid], the normalised cell viability under setting [1] was determined as 1.04 ± 0.021; the normalised cell viability under setting [2] turned out to be 0.0671 ± 0.0064; the normalised cell viability under setting [3] worked out at 1.023 ± 0.0058; the normalised cell viability under setting [4] was 0.486 ± 0.037; the normalised cell viability under setting [5] is 1.001 ± 0.0081; the normalised cell viability under setting [6] came to 0.00332 ± 0.0013.
For the compound `NCCCCC(=O)O` [5-Aminovaleric acid hydrochloride], the normalised cell viability runs as follows: under setting [1], 0.9807 ± 0.0096; under setting [2], 0.99533 ± 0.00058; under setting [3], 0.9797 ± 0.0035; under setting [4], 0.9945 ± 0.00071; under setting [5], 0.992 ± 0.0066; under setting [6], 0.9927 ± 0.0032.
On to `[Cl-].[Li+]` [Lithium Chloride], for which the normalised cell viability was 1.007 ± 0.0058 under setting [1]; 0.998 ± 0.013 under setting [2]; 1.01 ± 0.013 under setting [3]; 1.01 ± 0.018 under setting [4]; 1.01 under setting [5]; 1.002 ± 0.0072 under setting [6].
For `C[C@]12CC[C@@H]3c4ccc(O)cc4CC[C@H]3[C@@H]1CC[C@@H]2O` [beta-Estradiol], the normalised cell viability by setting is: under setting [1], 0.9927 ± 0.005; under setting [2], 0.954 ± 0.022; under setting [3], 0.9937 ± 0.0055; under setting [4], 0.962 ± 0.028; under setting [5], 0.9753 ± 0.0031; under setting [6], 0.9807 ± 0.0032.
As to `C[C@]12CC[C@@H]3c4ccc(O)cc4CC[C@H]3[C@@H]1C[C@@H](O)[C@@H]2O` [Estriol], the normalised cell viability reads like this: under setting [1], 1.02 ± 0.011; under setting [2], 1.01 ± 0.014; under setting [3], 1.01 ± 0.01; under setting [4], 1.02 ± 0.021; under setting [5], 1.007 ± 0.0058; under setting [6], 1.01 ± 0.011.
As to `CNC(=O)[C@H]1O[C@@H](n2cnc3c(NCc4ccc(N)cc4)ncnc32)[C@H](O)[C@@H]1O`, the normalised cell viability is, setting by setting: under setting [1], 1.01 ± 0.012; under setting [2], 0.9953 ± 0.0081; under setting [3], 0.997 ± 0.003; under setting [4], 1; under setting [5], 0.9873 ± 0.0091; under setting [6], 1.001 ± 0.0085.
For the compound `C[C@@H](Oc1ccc(Oc2cnc3ccc(Cl)cc3n2)cc1)C(=O)O`, the normalised cell viability runs as follows: under setting [1], 1.004 ± 0.0098; under setting [2], 0.88 ± 0.023; under setting [3], 0.858 ± 0.29; under setting [4], 1.05 ± 0.015; under setting [5], 1.027 ± 0.0058; under setting [6], 0.522 ± 0.054.
As for `CNCC[C@@H](Oc1ccc(C(F)(F)F)cc1)c1ccccc1` [R-(-)-Fluoxetine hydrochloride], the normalised cell viability under setting [1] turned out to be 0.999 ± 0.011; the normalised cell viability under setting [2] worked out at 0.92 ± 0.014; the normalised cell viability under setting [3] is 1.013 ± 0.0058; the normalised cell viability under setting [4] stood at 1.02 ± 0.029; the normalised cell viability under setting [5] came to 0.995 ± 0.0036; the normalised cell viability under setting [6] worked out at 0.9947 ± 0.005.
For `N#Cc1ccc2[nH]c(O)c(-c3ccc(CN4CCOCC4)cn3)c2c1`, the normalised cell viability runs as follows: under setting [1], 1.11 ± 0.021; under setting [2], 1.24 ± 0.021; under setting [3], 1.053 ± 0.0058; under setting [4], 1.11 ± 0.023; under setting [5], 1.02 ± 0.011; under setting [6], 1.05 ± 0.015.
Consider `CN1CC2c3ccccc3Oc3ccc(Cl)cc3C2C1` (stereo not given) [Asenapine], for which the normalised cell viability stood at 1.002 ± 0.0072 under setting [1]; 1.02 ± 0.024 under setting [2]; 1.01 ± 0.011 under setting [3]; 1.01 ± 0.028 under setting [4]; 0.995 ± 0.0087 under setting [5]; 1 ± 0.0092 under setting [6].
On to `CN(C)CCC(c1ccc(Br)cc1)c1ccccn1` (racemic) [(±)-Brompheniramine maleate], for which the normalised cell viability came to 1.001 ± 0.0081 under setting [1]; 1.03 ± 0.017 under setting [2]; 1.013 ± 0.0058 under setting [3]; 1.04 ± 0.014 under setting [4]; 1.013 ± 0.0058 under setting [5]; 1.02 ± 0.01 under setting [6].
In the case of `CC(C)C[C@H](NP(=O)(O)O[C@H]1O[C@H](C)[C@@H](O)[C@H](O)[C@@H]1O)C(=O)N[C@@H](Cc1c[nH]c2ccccc12)C(=O)O` [Phosphoramidon disodium], the normalised cell viability runs as follows: under setting [1], 0.9937 ± 0.0061; under setting [2], 1.01 ± 0.02; under setting [3], 1.01 ± 0.016; under setting [4], 0.999 ± 0.011; under setting [5], 0.991 ± 0.0044; under setting [6], 0.9847 ± 0.0081.
In the case of `S=C(S)OC1CC2CC1C1CCCC21` [D-609 potassium], the normalised cell viability under setting [1] came to 1.02 ± 0.01; the normalised cell viability under setting [2] stood at 1.03 ± 0.017; the normalised cell viability under setting [3] is 1.04 ± 0.02; the normalised cell viability under setting [4] turned out to be 1.04 ± 0.01; the normalised cell viability under setting [5] was determined as 1.03 ± 0.011; the normalised cell viability under setting [6] is 1.03.
For the compound `Cn1c(=O)c2nc[nH]c2n(C)c1=O` [Theophylline], the normalised cell viability reads like this: under setting [1], 1.001 ± 0.0085; under setting [2], 1.01 ± 0.01; under setting [3], 1.02 ± 0.021; under setting [4], 0.9943 ± 0.0049; under setting [5], 0.99 ± 0.0087; under setting [6], 0.9907 ± 0.0038.
For `O=C1OC(=O)[C@H]2[C@@H]1[C@@H]1CC[C@H]2O1` [Norcantharidin], the normalised cell viability is, setting by setting: under setting [1], 1.007 ± 0.0058; under setting [2], 1.03 ± 0.02; under setting [3], 1.02 ± 0.011; under setting [4], 0.924 ± 0.23; under setting [5], 0.9903 ± 0.0011; under setting [6], 1 ± 0.022.
Turning to `O=C(OCCN1CCOCC1)C1(c2ccccc2)CCCCC1`, the normalised cell viability is 1.01 ± 0.011 under setting [1]; 1.03 ± 0.088 under setting [2]; 1.02 ± 0.015 under setting [3]; 0.891 ± 0.21 under setting [4]; 1.017 ± 0.0058 under setting [5]; 1.03 ± 0.011 under setting [6].
Take `Cc1ccc(-n2nc(C(C)(C)C)cc2NC(=O)Nc2ccc(OCCN3CCOCC3)c3ccccc23)cc1` [BIRB 796 (Doramapimod)]: the normalised cell viability came out at 0.806 ± 0.012 under setting [1]; 0.826 ± 0.03 under setting [2]; 0.775 ± 0.019 under setting [3]; 0.816 ± 0.034 under setting [4]; 0.995 ± 0.005 under setting [5]; 1.017 ± 0.0058 under setting [6].
Regarding `O=C(Cc1ccc(-c2ccc(OCCN3CCOCC3)cc2)cn1)NCc1ccccc1`, the normalised cell viability under setting [1] worked out at 0.235 ± 0.021; the normalised cell viability under setting [2] stood at 0.258 ± 0.015; the normalised cell viability under setting [3] amounted to 0.464 ± 0.041; the normalised cell viability under setting [4] turned out to be 0.518 ± 0.077; the normalised cell viability under setting [5] is 0.0379 ± 0.0028; the normalised cell viability under setting [6] was determined as 0.0359 ± 0.0039.
